# Data: PubChem BioAssay (Tox21)
# “And” between values parts separate entries of the source, which are not always exact repeats. Identical values can stand only once. Records with an inconclusive call do not appear. A call without a number means that no potency is given here. Some compounds were tested as several samples or in several runs, with calls that do not always agree. The source made the active and inactive calls. Calls come from the whole dose curve; as a rule, active = well fitted curve in the direction sought with a large enough effect in the repeat runs; inconclusive = weak or mixed curves; inactive = no such curve, though single readings can be large; an effect the other way counts as inactive or inconclusive.
# Tests used:
# [1] = Caspase-3/7 induction in HepG2 cells by small molecules, qHTS cell viability counter screen (AID 1346981); note: series mostly up to about 92 µM; nearly all actives have a fitted effect of over 30% in size
# Method in brief: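 CellTiter-Fluor fluorescence measured viability in the same wells used for Caspase-Glo 3/7. HepG2 (wild type) at 2,000 cells/well were pre-incubated 5 hr, dosed, and given reagent at 16 hr, with 1 hr further at 37C.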
# [2] = molecular target: Nuclear receptor subfamily 1 group I member 2 (Homo sapiens) (UniProt O75469); assay: Human pregnane X receptor (PXR) small molecule agonists, qHTS assay (AID 1346982); note: nearly all actives have a fitted effect of over 35% in size; note: potency is the fitted concentration of half-maximal effect
# Nuclear receptor subfamily 1 group I member 2 (Homo sapiens), sequence (O75469 whole entry, looked up): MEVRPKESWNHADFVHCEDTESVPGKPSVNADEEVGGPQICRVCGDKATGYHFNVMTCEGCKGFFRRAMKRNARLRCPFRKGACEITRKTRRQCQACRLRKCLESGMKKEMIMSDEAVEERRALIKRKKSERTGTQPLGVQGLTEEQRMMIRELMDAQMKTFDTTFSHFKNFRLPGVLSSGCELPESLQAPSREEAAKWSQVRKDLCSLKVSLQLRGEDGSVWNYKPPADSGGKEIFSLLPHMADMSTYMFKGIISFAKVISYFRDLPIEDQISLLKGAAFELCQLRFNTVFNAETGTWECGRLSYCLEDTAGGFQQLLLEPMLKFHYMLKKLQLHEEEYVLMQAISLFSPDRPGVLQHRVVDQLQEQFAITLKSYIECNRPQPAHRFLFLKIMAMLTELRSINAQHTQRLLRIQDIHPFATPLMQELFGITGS
# Method in brief: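 Agonist mode: luminescence from ONE-Glo after 24 h compound exposure at 37C in HepG2 cells carrying hPXR-responsive CYP3A4 luciferase, plated in charcoal-stripped serum medium 5 h beforehand.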
# [3] = molecular target: Cytochrome P450 2D6 (Homo sapiens) (UniProt P10635); assay: Cytochrome P450 Family 2 Subfamily D Member 6 (CYP2D6) small molecule antagonists: luciferase reporter qHTS assay (AID 1671196); note: nearly all actives have a fitted effect of over 50% in size; note: potency is the fitted concentration of half-maximal effect; for activity change, negative = inhibition: series mostly up to about 120 µM
# Cytochrome P450 2D6 (Homo sapiens), sequence (P10635 whole entry, looked up): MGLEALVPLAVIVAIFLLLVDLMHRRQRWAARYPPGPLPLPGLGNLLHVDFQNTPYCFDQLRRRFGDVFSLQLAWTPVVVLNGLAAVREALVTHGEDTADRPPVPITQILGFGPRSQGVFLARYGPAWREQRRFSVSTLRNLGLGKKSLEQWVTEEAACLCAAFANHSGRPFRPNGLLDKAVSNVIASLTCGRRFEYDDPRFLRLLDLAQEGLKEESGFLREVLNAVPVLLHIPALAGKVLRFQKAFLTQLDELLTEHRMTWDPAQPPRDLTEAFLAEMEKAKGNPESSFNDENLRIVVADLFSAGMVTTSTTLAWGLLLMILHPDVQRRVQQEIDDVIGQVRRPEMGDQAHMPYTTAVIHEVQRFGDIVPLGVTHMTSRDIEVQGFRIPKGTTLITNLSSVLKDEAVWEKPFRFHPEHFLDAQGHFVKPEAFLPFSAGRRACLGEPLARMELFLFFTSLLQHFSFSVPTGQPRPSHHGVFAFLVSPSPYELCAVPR
# Method in brief: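 CYP2D6 activity was followed as luminescence from its luciferin product after a 1 h NADPH-driven reaction at room temperature. Enzyme-substrate mix and compound were pre-incubated for 10 min, and the signal was read 20 min after adding detection reagent.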
# [4] = molecular target: Cytochrome P450 2C19 (Homo sapiens) (UniProt P33261); assay: Cytochrome P450 Family 2 Subfamily C Member 19 (CYP2C19) small molecule antagonists: luciferase reporter qHTS assay (AID 1671197); note: nearly all actives have a fitted effect of over 65% in size; note: potency is the fitted concentration of half-maximal effect; for activity change, negative = inhibition: series mostly up to about 120 µM
# Cytochrome P450 2C19 (Homo sapiens), sequence (P33261 whole entry, looked up): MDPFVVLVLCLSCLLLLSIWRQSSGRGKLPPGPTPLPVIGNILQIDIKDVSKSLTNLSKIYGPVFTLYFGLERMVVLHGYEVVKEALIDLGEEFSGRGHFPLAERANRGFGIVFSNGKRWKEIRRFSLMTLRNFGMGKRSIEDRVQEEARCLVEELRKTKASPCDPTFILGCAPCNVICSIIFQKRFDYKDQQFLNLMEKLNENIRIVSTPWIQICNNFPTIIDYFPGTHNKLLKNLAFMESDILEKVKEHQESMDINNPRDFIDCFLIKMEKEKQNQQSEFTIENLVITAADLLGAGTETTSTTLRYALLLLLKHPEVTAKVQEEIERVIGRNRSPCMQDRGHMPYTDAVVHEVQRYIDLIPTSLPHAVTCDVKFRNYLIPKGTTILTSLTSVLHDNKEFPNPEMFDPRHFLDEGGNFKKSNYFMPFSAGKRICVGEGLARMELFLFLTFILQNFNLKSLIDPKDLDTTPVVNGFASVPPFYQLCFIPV
# Method in brief: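 Inhibition of CYP2C19 was scored from loss of luminescence in a P450-Glo proluciferin substrate assay, NADPH-started and run 1 h at 37C, with ketoconazole as positive control.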
# [5] = molecular target: Cytochrome P450 2C9 (Homo sapiens) (UniProt P11712); assay: Cytochrome P450 Family 2 Subfamily C Member 9 (CYP2C9) small molecule antagonists: luciferase reporter qHTS assay (AID 1671198); note: nearly all actives have a fitted effect of over 50% in size; note: potency is the fitted concentration of half-maximal effect; for activity change, negative = inhibition: series mostly up to about 120 µM
# Cytochrome P450 2C9 (Homo sapiens), sequence (P11712 whole entry, looked up): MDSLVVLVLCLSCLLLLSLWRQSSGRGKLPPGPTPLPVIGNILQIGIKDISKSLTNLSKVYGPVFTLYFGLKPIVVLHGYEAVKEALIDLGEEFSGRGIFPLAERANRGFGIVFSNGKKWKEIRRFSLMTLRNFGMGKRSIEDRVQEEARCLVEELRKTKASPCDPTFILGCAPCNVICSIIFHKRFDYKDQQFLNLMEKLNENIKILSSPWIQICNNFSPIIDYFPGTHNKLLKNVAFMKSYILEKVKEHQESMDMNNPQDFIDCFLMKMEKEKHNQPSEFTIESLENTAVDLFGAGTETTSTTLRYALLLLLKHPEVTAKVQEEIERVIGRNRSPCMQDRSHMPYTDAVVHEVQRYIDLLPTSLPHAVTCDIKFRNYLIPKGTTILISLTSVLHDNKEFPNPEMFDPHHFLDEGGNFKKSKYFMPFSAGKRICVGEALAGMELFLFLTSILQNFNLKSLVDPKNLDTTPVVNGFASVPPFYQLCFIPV
# Method in brief: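 CYP2C9 activity was measured with a P450-Glo proluciferin substrate. Enzyme–substrate mix was held with compound for 10 min at room temperature, then NADPH regeneration solution was added for 1 h at 37C. Luciferin product was read as luminescence.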
# [6] = molecular target: Cytochrome P450 1A2 (Homo sapiens) (UniProt P05177); assay: Cytochrome P450 Family 1 Subfamily A Member 2 (CYP1A2) small molecule antagonists: luciferase reporter qHTS assay (AID 1671199); note: nearly all actives have a fitted effect of over 50% in size; note: potency is the fitted concentration of half-maximal effect; for activity change, negative = inhibition: series mostly up to about 120 µM
# Cytochrome P450 1A2 (Homo sapiens), sequence (P05177 whole entry, looked up): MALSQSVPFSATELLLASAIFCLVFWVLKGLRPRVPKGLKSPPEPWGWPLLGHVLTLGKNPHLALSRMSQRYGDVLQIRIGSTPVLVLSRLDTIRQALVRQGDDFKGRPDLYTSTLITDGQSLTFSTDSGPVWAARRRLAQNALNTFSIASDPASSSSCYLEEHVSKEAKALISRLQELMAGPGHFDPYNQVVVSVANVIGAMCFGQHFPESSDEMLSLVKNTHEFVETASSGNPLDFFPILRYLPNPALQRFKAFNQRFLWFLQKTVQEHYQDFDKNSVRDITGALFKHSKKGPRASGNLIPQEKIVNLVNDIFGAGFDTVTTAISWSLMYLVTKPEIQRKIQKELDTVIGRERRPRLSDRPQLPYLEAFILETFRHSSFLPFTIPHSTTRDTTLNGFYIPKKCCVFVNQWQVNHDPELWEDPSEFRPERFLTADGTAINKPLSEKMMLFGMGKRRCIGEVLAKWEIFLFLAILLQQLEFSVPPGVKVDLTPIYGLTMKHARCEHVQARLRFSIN
# Method in brief: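 Luminescence from luciferin formed by CYP1A2 from a proluciferin substrate, read 20 min after detection reagent. Compound was pre-incubated 10 min with enzyme-substrate, and reaction started with NADPH regeneration solution for 1 h at room temperature; furafylline control.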
# [7] = molecular target: Voltage-gated inwardly rectifying potassium channel KCNH2 (Homo sapiens) (UniProt Q12809); assay: Human Ether-a-go-go-Related Gene (hERG) channel small molecule antagonists: fluorescence cell-based qHTS assay (AID 1671200);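 note: hERG-expressing U2OS cells given a thallium stimulus after FluxOR II dye loading; series mostly up to about 77 µM; nearly all actives have a fitted effect of over 50% in size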
# Voltage-gated inwardly rectifying potassium channel KCNH2 (Homo sapiens), sequence (Q12809 whole entry, looked up): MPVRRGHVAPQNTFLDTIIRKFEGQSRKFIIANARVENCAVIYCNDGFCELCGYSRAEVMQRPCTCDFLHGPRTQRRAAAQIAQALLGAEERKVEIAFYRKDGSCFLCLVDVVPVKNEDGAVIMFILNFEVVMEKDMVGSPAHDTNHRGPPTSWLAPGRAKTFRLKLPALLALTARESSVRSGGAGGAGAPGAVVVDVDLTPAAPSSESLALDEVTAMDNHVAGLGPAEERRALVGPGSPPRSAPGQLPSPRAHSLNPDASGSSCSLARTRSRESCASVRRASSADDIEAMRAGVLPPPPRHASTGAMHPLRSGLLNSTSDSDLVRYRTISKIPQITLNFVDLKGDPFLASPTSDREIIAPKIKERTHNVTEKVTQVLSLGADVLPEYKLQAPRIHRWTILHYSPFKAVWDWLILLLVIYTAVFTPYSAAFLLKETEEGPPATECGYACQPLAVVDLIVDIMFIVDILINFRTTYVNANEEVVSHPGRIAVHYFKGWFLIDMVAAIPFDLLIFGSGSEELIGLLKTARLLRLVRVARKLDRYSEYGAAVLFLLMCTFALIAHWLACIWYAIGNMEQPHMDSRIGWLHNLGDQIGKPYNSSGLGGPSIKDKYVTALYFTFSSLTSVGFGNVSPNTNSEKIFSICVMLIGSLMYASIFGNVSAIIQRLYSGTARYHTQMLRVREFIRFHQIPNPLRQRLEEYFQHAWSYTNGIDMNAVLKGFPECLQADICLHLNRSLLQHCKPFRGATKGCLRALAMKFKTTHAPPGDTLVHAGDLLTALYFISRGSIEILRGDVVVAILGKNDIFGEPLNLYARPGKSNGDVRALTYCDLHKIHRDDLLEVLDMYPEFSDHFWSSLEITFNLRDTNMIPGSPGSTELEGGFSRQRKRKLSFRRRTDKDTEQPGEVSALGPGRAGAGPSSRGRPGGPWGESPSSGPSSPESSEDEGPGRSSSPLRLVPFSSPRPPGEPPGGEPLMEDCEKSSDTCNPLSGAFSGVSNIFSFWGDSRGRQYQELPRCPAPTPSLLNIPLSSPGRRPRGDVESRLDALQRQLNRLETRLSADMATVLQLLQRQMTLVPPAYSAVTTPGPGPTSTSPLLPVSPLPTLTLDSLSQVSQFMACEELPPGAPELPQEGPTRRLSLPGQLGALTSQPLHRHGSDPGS
# Method in brief: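 Thallium served as the potassium surrogate; its influx into dye-loaded U2OS cells carrying the channel was measured by fluorescence over 2 min.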
# [8] = molecular target: Cytochrome P450 3A4 (Homo sapiens) (UniProt P08684); assay: Cytochrome P450 Family 3 Subfamily A Member 4 (CYP3A4) small molecule antagonists: luciferase reporter qHTS assay (AID 1671201); note: nearly all actives have a fitted effect of over 50% in size; note: potency is the fitted concentration of half-maximal effect; for activity change, negative = inhibition: series mostly up to about 120 µM
# Cytochrome P450 3A4 (Homo sapiens), sequence (P08684 whole entry, looked up): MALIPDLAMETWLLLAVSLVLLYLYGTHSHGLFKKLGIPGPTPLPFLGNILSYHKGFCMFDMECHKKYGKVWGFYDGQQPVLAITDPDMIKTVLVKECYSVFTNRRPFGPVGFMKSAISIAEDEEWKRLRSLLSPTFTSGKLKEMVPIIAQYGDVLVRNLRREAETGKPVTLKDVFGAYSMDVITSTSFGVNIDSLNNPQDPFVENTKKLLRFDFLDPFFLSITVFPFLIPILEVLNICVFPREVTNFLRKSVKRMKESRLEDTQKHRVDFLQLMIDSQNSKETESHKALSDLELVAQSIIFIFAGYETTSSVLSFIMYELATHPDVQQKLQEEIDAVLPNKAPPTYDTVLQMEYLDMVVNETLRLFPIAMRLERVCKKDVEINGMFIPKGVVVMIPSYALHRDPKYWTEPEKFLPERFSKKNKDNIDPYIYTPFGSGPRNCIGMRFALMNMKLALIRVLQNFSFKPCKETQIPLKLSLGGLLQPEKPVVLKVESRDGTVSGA
# Method in brief: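 Relative luminescence units after 20 min with luciferin detection reagent served as read-out. Beforehand, CYP3A4 turned over a proluciferin substrate for 1 h at room temperature with NADPH regeneration, following 10 min compound preincubation.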
# [9] = molecular target: Nuclear receptor subfamily 1 group I member 2 (Homo sapiens) (UniProt O75469); assay: Human pregnane X receptor (PXR) activation by small molecules, qHTS assay (AID 1346985); note: nearly all actives have a fitted effect of over 40% in size
# Method in brief: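 DPX-2 cells (HepG2 co-transfected with a PXR response element and a CYP3A4-promoter luciferase construct) were seeded at 2,000 per well, rested 5 hr at 37C, then exposed to DMSO-dissolved compounds for 24 hr. Activation was read as luciferase luminescence.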
Structure (SMILES),Potency [1],Potency [2],Potency [3],Potency [4],Potency [5],Potency [6],outcome [7],Potency [8],Potency [9],"activity change, negative = cytotoxicity [1]",activation [2],"activity change, negative = inhibition [7]"
O=C(O)CCCC[C@@H]1SC[C@@H]2NC(=O)N[C@@H]21,inactive,inactive,inactive,inactive,inactive,inactive,inactive,inactive,–,–,–,–
C=CCNC(N)=S,inactive,inactive,61.9 µM (active) and inactive,69.4 µM (active) and inactive,inactive,inactive,inactive,inactive,inactive,–,–,–
CC(c1cc2ccccc2s1)N(O)C(N)=O (stereo unspecified),inactive,34.4 µM (active) and inactive,inactive,31.7 µM (active),71 µM (active),8.94 µM (active) and 11.5 µM (active),inactive,20 µM (active),inactive,–,–,–
CN(C)CCC(c1ccc(Cl)cc1)c1ccccn1 (stereo unspecified),inactive,–,–,–,–,–,–,–,–,–,–,–
CC(=O)OCC(=O)[C@@]12N=C(C)O[C@@H]1C[C@H]1[C@@H]3CCC4=CC(=O)C=C[C@]4(C)[C@H]3[C@@H](O)C[C@@]12C,inactive,17.2 µM (active),inactive,inactive,inactive,inactive and 17.4 µM (active),inactive,inactive,inactive,–,–,–
CCN(CC)CCCC(C)Nc1ccnc2cc(Cl)ccc12 (stereo unspecified),–,–,–,–,–,–,–,–,inactive,-14.1% [at 8.39 µM] (inactive) and -16.1% [at 19 µM] (inactive),3.19% [at 8.39 µM] (inactive) and -3.77% [at 19 µM] (inactive),0.661% [at 6.97 µM] (inactive) and 1.69% [at 15.8 µM] (inactive)
CC1=CCC2CC1C2(C)C (stereo unspecified),inactive,inactive,inactive and 7.1 µM (active),inactive,inactive,inactive,inactive,inactive,inactive,–,–,–
CCCCCCCCCCCCS,inactive,inactive,inactive,inactive,inactive,inactive,inactive,inactive,–,–,–,–
CC(O)COCC(C)O (stereo unspecified),inactive,inactive,inactive,inactive,inactive,inactive,inactive,inactive,–,–,–,–
C#C[C@]1(O)CC[C@H]2[C@@H]3CCC4=CC(=O)CC[C@@H]4[C@H]3CC[C@@]21C,inactive,48.6 µM (active),inactive,5.03 µM (active) and 4.36 µM (active),–,inactive,inactive,–,inactive,–,–,–
OCCOCCOCCO,inactive,63.4 µM (active) and inactive,inactive,inactive,inactive,inactive,inactive,inactive,inactive,–,–,–
Cc1cccnc1,inactive,inactive,inactive,inactive,inactive,inactive,inactive,inactive,–,–,–,–
O=c1[nH]c(=O)n([C@H]2CCCO2)cc1F,inactive,inactive,inactive,inactive,inactive,inactive,inactive,inactive,inactive,–,–,–
Cc1ccc2oc(=O)ccc2c1,inactive,31.5 µM (active) and inactive,inactive,inactive and 35.6 µM (active),inactive,32.6 µM (active) and 31.7 µM (active),inactive,inactive,–,–,–,–
Nc1ccccc1[N+](=O)[O-],inactive,inactive,inactive,inactive,inactive,35.9 µM (active),inactive,inactive,–,–,–,–
O=C(Oc1ccccc1)c1ccccc1,inactive,inactive,inactive,inactive,inactive,31.7 µM (active),inactive,inactive,–,–,–,–
COc1ccc(Nc2ccccc2)c(C)c1,inactive,inactive and 54.5 µM (active),inactive,inactive and 3.17 µM (active),inactive,inactive and 11.2 µM (active),inactive,inactive,–,–,–,–
CCCCCCCCCCCCOCCO,inactive,61.1 µM (active) and inactive,inactive,25.2 µM (active) and inactive,–,31.7 µM (active) and 34.7 µM (active),inactive,inactive,–,–,–,–
CC(=O)CC(=O)Nc1ccccc1C,inactive,inactive,inactive,inactive,–,39.9 µM (active),inactive,inactive,–,–,–,–
CCCCC(CC)COC(=O)CCCCC(=O)OCC(CC)CCCC (stereo unspecified),inactive,inactive,inactive,70.6 µM (active),–,inactive and 35.6 µM (active),inactive,inactive,–,–,–,–
Cc1occc(=O)c1O,inactive,inactive,inactive,71 µM (active) and inactive,–,inactive,inactive,inactive,–,–,–,–
CN(C)CCOCCN(C)C,inactive,inactive,inactive,inactive,inactive,inactive,inactive,inactive,–,–,–,–
